Measurements reported in PubChem BioAssay AID1345082 (National Center for Advancing Translational Sciences (NCATS), 2018).
About 4,000 (4.3%) of roughly 94,000 compounds were called active. A call without a number means that no potency is given here. Roughly 29% stayed inconclusive and do not appear here. This is one part of a sample in which actives are shown more often than they occur. The call rests on the fitted dose curve; in most records, active means well fitted inhibition curve with a large enough effect; inconclusive means small, poorly fitted or top-dose-only effect; inactive means no such curve, though single readings can be large or run the other way.

experiment: Cytotoxic Profiling in NIH 3T3 Cell Line of Diverse Libraries Using Quantitative High-Throughput Screening; details: NIH 3T3 viability, CellTiter-Glo ATP luminescence, 48-72 h; series mostly up to 96.7 µM; further: nearly all actives have a fitted effect of over 55% in size
How it was run: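 First NIH 3T3 cells are plated at 400 cells/well; next compound is pinned in; then plates incubate 48 or 72 hr at 37 °C; finally CellTiter-Glo is added and luminescence read after 10 min.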
Potency means the concentration at half of the fitted maximal effect.

| SMILES | Potency |
| --- | --- |
| CCOc1ccc2c(n1)CCN(C(=O)Nc1ccc(OC)cc1C)C2 | inactive |
| COc1ccc(-c2cc(-c3cccc4[nH]ncc34)cn3cncc23)cn1 | 14.1 µM (active) |
| N#Cc1cccc(NC(=O)O[C@@H]2CO[C@H]3[C@@H]2OC[C@@H]3Nc2nccc(-c3ccccc3)n2)c1 | 35.5 µM (active) |
| CN(C)C(=O)C1CN(C(=O)C2CCCC2)CC12CCOCC2 (stereo unspecified) | inactive |
| O=C(c1ccc(F)c(F)c1)N1CCC([C@@H]2CNC[C@H]2CO)CC1 | inactive |
| Cc1ccc(CNC(=O)C2CCN(C(=O)c3ncn4c3COC(c3ccc(F)cc3)C4)CC2)cc1 (stereo unspecified) | inactive |
| CN1C[C@@H]2CC[C@H](C1)N(Cc1cccc(OCCN3CCOCC3)c1)C2 | inactive |
| Cc1n[nH]c(C)c1CCC(=O)N1CCCC(c2ccc(C(=O)O)cc2)C1 (stereo unspecified) | inactive |
| O=C(c1ccccc1F)N1CCCC2(C1)C(=NC1CCCCC1)NC(=O)N2c1cc(F)cc(F)c1 (stereo unspecified) | inactive |
| Cc1ccc(C2Cn3nnc(-c4noc(-c5ccccc5C)n4)c3CO2)cc1 (stereo unspecified) | inactive |
| CCCOc1cc(C)c2c(c1C)C[C@H](C(C)C(=O)N1CCOCC1)CC2 (stereo partly specified) | inactive |
| CN(C)CCNC(=O)c1nc2nc(-c3ccccc3)c(-c3cccc(F)c3)cc2n1C | 25.1 µM (active) |
| COCCOc1ccc(-c2noc([C@@H]3CCCN3Cc3cccnc3)n2)cn1 | inactive |
| COc1ccc(C(=O)N2CCCC(C(=O)N3CCCC(c4nc5ccncc5[nH]4)C3)C2)cc1 (stereo unspecified) | inactive |
| Cc1ccc(S(=O)(=O)N2C[C@@H](F)C[C@H]2C(=O)N2CCCCC2)cc1Cl | inactive |
| CC(C)N1CC2(C1)C(=O)N(CCCN1CCCC1=O)C(=O)[C@@H]1C[C@@H](O)CN12 | inactive |
| Cc1nn(-c2ccccc2)c2c1C(C(C)C)N(C1CCN(C(=O)c3ccc(Cl)nc3)CC1)C2=O (stereo unspecified) | inactive |
| O=C(NCc1ccc(F)cc1)C1COC2(CCCCC2)N1C(=O)c1ccccc1 (stereo unspecified) | inactive |
| COc1ccc(-c2[nH]nc3ncc(-c4cn[nH]c4)nc23)cc1F | inactive |
| CCCN(CC1CCOC1)C(=O)Nc1cc(F)ccc1F (stereo unspecified) | inactive |
| COc1ccc(C(=O)N2C[C@@H](CO)[C@H](c3ccncc3)C2)cc1F | inactive |

| SMILES | Potency |
| --- | --- |
| COc1cccc(-c2ccc(CN3CCCC3C(=O)NCc3ccccc3Cl)cc2)c1 (stereo unspecified) | 39.8 µM (active) |
| CCN(C1CCOCC1)C1CN(C(=O)C2CC2)C1 | inactive |
| O=C(NCC1CCN(c2cc(-c3ccc(Cl)cc3)[nH]n2)CC1)c1ccc2nc[nH]c2c1 | 35.5 µM (active) |
| CN(CCO)CC1(O)CCCN(Cc2ccccc2F)C1=O (stereo unspecified) | inactive |
| O=C(N[C@@H]1CN(c2ncccn2)C[C@H]1CO)c1ccco1 | inactive |
| O=C1c2cc(N3CCOCC3)nc(-c3cccnc3)c2CN1C1COC1 | 8.91 µM (active) |
| O=C(c1cccnc1)N1CCC(Cc2nc(C3CCOCC3)no2)CC1 | inactive |
| CC(=O)c1ccc(NC(=O)N2CCc3c(nc(-c4ccc(F)cc4)[nH]c3=O)C2)cc1 | inactive |
| Cc1cc(N2CCC3(CC2)CC(c2ccccc2)C(=O)N3C)ncn1 (stereo unspecified) | 79.4 µM (active) |
| CC(C)(C)C(=O)N1CCCC1C(=O)N1CCC(N2Cc3ccccc3C2=O)CC1 (stereo unspecified) | inactive |
| CC(=O)Nc1ccc(C2(C(=O)NCCCN3CCOCC3)CCCCC2)cc1 | inactive |
| CN1C(=O)CC[C@]2(C(=O)NCc3ccc4c(c3)OCO4)CCCC[C@@H]12 | inactive |
| Cc1cc(C)cc(C(=O)NC2CCN(c3cnn(C)c(=O)c3)CC2)c1 | 39.8 µM (active) |
| CC(C)c1ccc(N2C(=O)N[C@@H]3CCN(C(=O)c4ccc(C(C)(C)C)cc4)[C@@H]3C2=O)cc1 | 70.8 µM (active) |
| COCCn1c(C)cc(C(=O)N2CCCCCCNC(=O)CC2)c1C | inactive |
| Cc1ccccc1CNC(=O)CN1C(=O)C2(CCNCC2)Nc2ccccc21 | inactive |
| CCc1nc2nccc(-c3ccco3)n2n1 | inactive |
| Cc1ccc(F)cc1S(=O)(=O)N1CCn2c(nn(CC3CC3)c2=O)C1 | inactive |
| CCc1nc(N(C)Cc2nccn2Cc2ccccc2)c2cnn(C)c2n1 | inactive |
| COc1cc(NC(=O)Cn2nc3n(c2=O)CCCCC3)cc(OC)c1OC | inactive |
| CN(c1ccccc1)c1cc(=O)c2ccnc(-c3ccc(CO)cc3)c2o1 | 8.91 µM (active) |

| SMILES | Potency |
| --- | --- |
| CC(C)c1nc2c(c(-c3ccc(Cl)cc3)n1)CN(C(=O)c1ccccc1)CC2 | inactive |
| CCCN1CCCC2(CCN(C(=O)C(=O)c3cccn3C)C2)C1=O (stereo unspecified) | inactive |
| CC1(C)[C@H](Cc2cc(CCO)on2)C[C@@H]1NCC1CC1 | inactive |
| COc1ccc(-c2nc(CN3CCOC(CN)C3)c(C)o2)c2ccccc12 (stereo unspecified) | 25.1 µM (active) |
| CC[C@H]1CN(S(C)(=O)=O)CC[C@H]1CC(=O)NCc1ccco1 | inactive |
| CC(=O)N1CCN(C(=O)c2ccccc2N2CCOCC2)CC(O)C1 (stereo unspecified) | inactive |
| O=C(NCC1CC1)c1ccc2nnc(CC3CC3)n2c1 | inactive |
| COc1cc(CCC(=O)N2C[C@@H](C(N)=O)[C@H](c3n[nH]c(C)n3)C2)on1 | inactive |
| COc1ccccc1-c1ccc(C(=O)N2CCC(C(=O)NC3CC3)CC2)cc1 | inactive |
| Cn1ccc(Nc2cc3c(cn2)CN(CCc2ccccc2)CCN3)n1 | 79.4 µM (active) |
| Cc1nn(-c2ccccc2)c2c1C(C(C)C)N(C1CN(C(=O)c3ccc(Cl)nc3)C1)C2=O (stereo unspecified) | inactive |
| COc1ccc2c(c1)nc1n2[C@@H](CNC(=O)c2ccncc2)COC1 | inactive |
| CC#CCN1C(=O)NC(CCc2ccccc2)(C2CCN(Cc3ccccc3-c3ccco3)CC2)C1=O (stereo unspecified) | inactive |
| O=C(NC1CCc2nn(CC3CC3)c(=O)n2CC1)c1ccc(Cn2ccnc2)o1 (stereo unspecified) | inactive |
| COCCOc1cc(=O)n2c(c1C(=O)NCc1ccccc1)CCOCC2 | inactive |
| CCCNC(=O)N1CCC(Cn2c(C)cnc2-c2cccnc2)CC1 | inactive |
| CCOC(=O)C1CCCN(C(=O)c2ccc3oc(-c4ccccn4)nc3c2)C1 (stereo unspecified) | inactive |
| COc1ccc(CN[C@@H]2CCC[C@@H](C(=O)NCc3cc(C)on3)CC(=O)N(C)C2)cn1 | inactive |
| COc1ccccc1N1CCN(C(=O)C2CCCN(C(=O)c3ccccc3)CCC(=O)NCC2)CC1 (stereo unspecified) | inactive |
